Measurements taken from the supplement of paper PMC12632987.
Whole data set: some 2,300 sequences, median “median log2 fold change of GCK-ALFA target abundance (FLAG IP / Myc IP barcode read proportion)” near 0.095, cut for the lowest 2% near -0.47. The list comes from a sample in which the lowest values are over-represented; it also holds similar and randomly drawn sequences.

B1: LC3A_free_46_2383 (protein)
chain: YKAEIDIDFGAMDKETAEKIAEEIKKAAEEISKKYGVKVEVEVEIIEDEDGNYYLRVKITIEGEDKEKVEEAVNELIEKIDEIAEKANVSYIISVEFIDE
B2: LC3A_132_253 (protein)
chain: SKELLEKALKELKEILDKIVELLQAGKDPWPAIKELYEKALEYAKKLSLEETEKLAEEVEAYAEKLFAERLDPNNEEARRALEHIEMLLESVLIEKELRS
B3: LC3A_132_254 (protein)
chain: SEELLEKALKELKELLDKIVADLKAGKDPWPTINKLYELALKYAEKLSLEETEKLAEESEKYAEELFAKELDPNDEEARRTLDIVEMLLESVLIEKELRS
B4: LC3A_132_255 (protein)
chain: SKELLEKALKELKEILDKIVELLQAGKDPWPAVKELEEKAEEYAEKLSLEETEELVKESEKYAEELFAARLDPNNEEARRVLDHIEMLFESVLIEKELKS
B5: LC3A_28_1225 (protein)
chain: AAVDAEIAAARAAMAAAAAAGEEATITVKITGKTTLADVKRLMEALRAIVAEHAHLPRISIIIDLSGKVTQEQIDAAAEGGERIEKEFPNVTVILALDEN
B6: LC3A_28_983 (protein)
chain: MDPREQVEELIKKAKEAAAKGEATVFTITVTSTATEEDIELITEGLKEIAEILKDVKGSAIIVDVESGVPEEYIDKIAETMEEIEKANPNVTTIIALDED
B7: LC3A_free_8_2473 (protein)
chain: SVQELVDQITALLDELEEKVREKAKELGVDELDILELELEIGSLIADLISASDGTIEEVKEIAEEGLEEIEELAKELSEEIAEIVRETREKILALLEAAE
B8: LC3A_free_0_2120 (protein)
chain: KKTVVEVVIILDDSTSEEKAKEIHEKLKEEAEKLAKENGGELKSSLSKSDGSYIITLEITFDTEDIDLALEVERKLVEIAEKILKEANVEATIYSSVYLE
B9: LC3A_free_39_2211 (protein)
chain: SEEELEELLKKVAEESGLDYEYIRERVEEIRRVAGLSLEQMLELVKAILEAVREGADAEEILEEVLALAKELVAAGKSPEEIAEALLEEVEDFRNLIPLD
B10: LC3A_free_39_2213 (protein)
chain: SEEELEELLKKVAEESGLDYEYIKKKIEEIQKVAGLSLEQMKKIVEAILEAVKEGANAEEILERILALAKELKAAGKSPEEIAKALLEEVEDYRNLIPLD
B11: LC3A_free_0_2116 (protein)
chain: KKTVVEVLVILDESTTEEEAKKAYEELKKKAEEIAKKYGWEVKVELSKSDGSWIITVTLTSDSTDIDKALEIARELSDAAEEIAKELGLDATIYESVYLE
B12: LC3A_28_1087 (protein)
chain: SELEEQLKKALEEAKKAKEEGKEVTLEITVPDTATEEDIELVKETLKEIAEIAKELPSLSVVINLTGKNAQAKATELSAHAEELEKEVPNLTVIIALDED
B13: LC3A_3_1520 (protein)
chain: MEEIEKEIIKLLKEAGASEETIEKAKELLKLLRERGYLNAMKTLLEELKELKDAPVETIEAFVKDVLELVKTEDLSEEELSKRIKELATIAKNDAEIEEL
B14: LC3A_6_2066 (protein)
chain: KLYKITIDILLKSEKPEEALKVAKEIAEEIRKFAEEINKEYNGAVKKLEIKIEEIDGEVFLTIEIVAEEKAVNEIIDKVDEIVEENKEYVAASMISVEEL
B15: LC3A_28_724 (protein)
chain: NRLEASIAAALARARALAAAGESDVIEITIPGDATEEDIERVIEALEEIAAITADLPRTDIVINVEGGVKQEHIDRLADAAEAIEARYPNVTVIIALDEE
B16: LC3A_55_2007 (protein)
chain: MEVFIFITENAETGEILALEVEVDSDPERLLEALRAAGEELAAELFRLANGRRLDEEEMAEIKARYSPEEVRAAVEALIAVLESLPDVKVSVLIELEEEE
B17: LC3A_13_341 (protein)
chain: TVTLEVETAEELRERGFAALAAHPGETIRITVTVRDEEEAEAIAEVLAELVRAAAEAGSDLEITIRGPRDLVLYVALEVGSEAYEHIDKVTVTITEEVVE
B18: LC3A_147_449 (protein)
chain: MLYEITVDALFKNDPALAEEVAEQLKAIAEKHGGEVEVEFEEEQVSPTTTEYFLNVTITFEDKAKAQAAETEIAALLDETAAKHPDKFLGAILSFEEVEP
B19: LC3A_3_1611 (protein)
chain: MEELIERELERLREAGFSPEVLEEARKVLEALAEKGYRRAIEKLTEELLKLKDVDPELVIEALREILRIVTEEDLSEEEVIEEIEREFRVVRLESEIIEL
B20: LC3A_free_8_2519 (protein)
chain: KSKAFAQRVVAILEELEKEIVKLLKEKGASRLDILEAELLIGSIIAEVISLQDKSPEEIIKAVKEGLKELVEELEKYKEEVKKLAEEALKKIEAAKKELE
B21: LC3A_3_1395 (protein)
chain: FEEIRKETIEYLKKAGKSEEVIKAAEEALELLEKRGYLEAAKTFLEELKKMKDVSDELLLWFLNEVINYLKTNDDDEETVIKKIKEFATIVKNESEIEEL
B22: LC3A_147_483 (protein)
chain: MRIDIDALIKGEETVEEFIERLEEKKEELEEEGVEVELEIEVEEVEEGVYYLKVTVTIKAETKEKEKEAADKIIDTIEEFEEENKDKVLGVLISVEEIEE
B23: LC3A_28_1260 (protein)
chain: SELEKNIEAAIAEVKEAVAKGEEAVVTIKVPAGITEEEVEKVIETMEKIAELGKSLPSVTIIVDVEKGVKQEHIDKLVDKGEELEKKYPNLTVIFALEEE
B24: LC3A_45_1982 (protein)
chain: MWEATIDLLVPRELAEEAYAILKEAGAELVARHGDDLKVDWDALDASYEASRDEEEVYLRLNIYHPDKQVALDSAVEIVDRLEERLGRKVAAIISVKEVP
B25: LC3A_23_600 (protein)
chain: MVTVEADHVVKNDPELAEEKTKKLLEEIKKILEKNKDYIKDYKIEVEFYTDEDGNTVVRITVTVKVKDDPEKAQEIANELISAFDEILPDAVIAYDVEED
B26: LC3A_28_836 (protein)
chain: SFAEEEIKKAKKALEKAKETKEDVVVEVVIKSTMTPEEAQYIMDELEKEVSKLPKDVKVSIVFLAEEPVDPEVLQTIADGGDEIEEKYPNVTVIIALPEE
B27: LC3A_28_985 (protein)
chain: SAMEERLAAALAEAKAAAAAGEATVITIEVPSTATEEDIEKAVAALKEIGEILKGVKGSAIVVDLESGVPEEHIRKLADAGEEVEKANPDVSVIFALDED
B28: LC3A_141_362 (protein)
chain: AVKKKTYTYTATTYDEALKVAEEIGKEIKKFMEETGAEEVKVTVTITSYNEKTGEVTTETDTYTVTKENLDLFIEGLEIDLLSAFDKGADKIVVKVTIET
B29: LC3A_28_758 (protein)
chain: MDVAEIVAAAIAEAKAAAAAGEEAVIRIRVPAGATQEDIDKVIAGLEEIAEIRKDMKSTSIVIDIEAGVSQENIDKLIDAGEAIEKKYPNITVIFALDED

Biological target: MAP1LC3A, Q9H492
Assay: median log2 fold change of GCK-ALFA target abundance (FLAG IP / Myc IP barcode read proportion) (log2 ratio); each designed protein is fused to an ALFA-tag nanobody in HEK293 cells to bring the named protein to FLAG-tagged glucokinase (GCK); Myc marks an untargeted standard; higher = target protein stabilised (more abundant)
Settings: target protein: 3xFLAG-MCP-GCK-ALFA reporter; HEK293 landing pad (RPLP)
Outline: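 An ALFA-nanobody-fused binder library was recombined into HEK293 landing-pad cells and induced with 2 μg mL^−1 doxycycline. Cells were transfected with a plasmid expressing a FLAG-tagged target and a Myc-tagged standard. After 48 h, lysates underwent anti-FLAG and anti-Myc immunoprecipitation, and circular RNA barcodes were reverse transcribed, amplified and sequenced. Target abundance is the per-binder median log2 ratio of FLAG to Myc barcode read proportions. Barcodes needed ≥10^−7 proportion in both replicates, binders ≥3 barcodes per replicate, and a 10^−6 pseudocount was added; the two replicates were pooled.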

In order of falling “median log2 fold change” value:
1. B13  0.547
2. B21  0.436
3. B4  0.276
4. B12  0.251
5. B10  0.203
6. B5  0.191
7. B15  0.154
8. B19  0.132
9. B29  0.124
10. B16  0.119
11. B1  0.115
12. B26  0.111
13. B17  0.0625
14. B2  0.0444
15. B24  0.0214
16. B8  -0.12
17. B11  -0.122
18. B23  -0.13
19. B14  -0.173
20. B6  -0.2
21. B20  -0.243
22. B27  -0.274
23. B7  -0.379
24. B25  -0.566
25. B18  -0.603
26. B3  -0.669
27. B9  -0.819
28. B22  -0.904
29. B28  -0.96
